Hit rate of the full screen: of about 69,000 compounds, about 8,600 (12%) showed an effect of 50% or more. The entries come from a sample that favours strong results as a whole.

The test system of the assay is Plasmodium berghei. Put plainly: Screen against P. berghei liver stage (PbLuc), transformed with Luciferase, at 10uM. Type of assay: functional, HepG2. To be noted: tested at 10 uM.
As to `O=C(Nc1cnn(Cc2ccc(F)cc2Cl)c1)C1CC1`, the INHIBITION is on record as -10.8%.

Regarding `Cn1cc(CN2CCc3c(COCC4CC4)cncc3C2)cn1`, the INHIBITION stood at 7.15%.

For `COc1coc(CN2CCCC(CCc3ccc(F)cc3)C2)cc1=O` (configuration not stated), the INHIBITION was 73.5%.

Turning to `COc1ccccc1CN1CC[C@]2(C[C@@H](OCC(=O)N(C)C)CO2)C1`, the INHIBITION is 24.9%.

On to `Cc1cc(C(=O)N2CC[C@@H]3CN(c4ncccn4)CCO[C@@H]3C2)c(C)o1`, for which the INHIBITION was 33.5%.

As for `CCOC(=O)CNC(=O)NCc1cccn1Cc1cccc(C)c1`, the INHIBITION is reported as 45.8%.

With `Cc1nc(O)ccc1C(=O)N1CCCC1c1nc(-c2ccccc2)n[nH]1` (configuration not stated), the INHIBITION came out at 69.8%.

As for `Cc1ccc(S(=O)(=O)N2CC[C@@H]3C[C@H](NC(=O)c4ccncc4)[C@@H]32)cc1`, the INHIBITION came out at 20.4%.

For `O=C(COc1ccccc1)N1C[C@@H]2COC[C@]2(COc2cccnc2)C1`, the INHIBITION worked out at 50.3%.

As for `Cc1cnn(CC2CCCN2Cc2cc(C)on2)c1` (configuration not stated), the INHIBITION is recorded as 4.585%.

As for `CCOc1ccc(NC(C)=O)cc1S(=O)(=O)Nc1nnc(C)s1`, the INHIBITION turned out to be 21.8%.

Turning to `Cc1cccc(CN2CCc3ncnc(N4CCN(C)CC4)c3CC2)n1`, the INHIBITION is -110%.

Turning to `CC(C)(CNC(=O)c1ccc(Cl)o1)NC(=O)OC(C)(C)C`, the INHIBITION was -60.9%.

In the case of `Cc1ncccc1CNC1CCCN(Cc2noc(C3CC3)n2)C1` (configuration not stated), the INHIBITION turned out to be 46.2%.

`Cc1nc(CC(=O)N2CCN(CCOc3ccccc3)CC2)cs1`: the INHIBITION was 21.8%.

As to `CCCC(=O)NC(C)c1nnc2n1CCC2` (configuration not stated), the INHIBITION is given as 3.73%.

On to `O=C1CNc2ncnc(N3CCN(Cc4cccc(F)c4)CC3)c2N1`, for which the INHIBITION is on record as 55.7%.

For the molecule `CCc1ccc(C(=O)O)cc1S(=O)(=O)N(C)c1cccc(C)c1`, the INHIBITION turned out to be 59.1%.

With `CN(C)C(=O)COCc1cncc2c1CCN(Cc1ccccc1)C2`, the INHIBITION is -45.5%.

Turning to `CS(=O)(=O)NCC1CCCN(C(=O)CCCc2ccccc2)C1` (configuration not stated), the INHIBITION is reported as -0.18%.

Turning to `CS(=O)(=O)N1CCOCC2(CN(Cc3nccs3)CCO2)C1` (configuration not stated), the INHIBITION came to 45.2%.

Consider `O=C(Cn1nc(C(F)(F)F)c(Cl)c1C1CC1)NN1CCOCC1`, for which the INHIBITION worked out at -3.11%.

Regarding `CC(C)=CCN1CCN(CCCOc2ccccc2)[C@H]2CS(=O)(=O)C[C@H]21`, the INHIBITION stood at -25.7%.

With `Cc1noc(C)c1CN(C)c1ncnc2onc(C)c12`, the INHIBITION is 74.7%.

On to `CNS(=O)(=O)CC(=O)N1CCCc2cc(C(C)C)ccc21`, for which the INHIBITION was determined as 39.7%.

In the case of `O=C(Cc1csc(-c2ccccc2F)n1)NCc1cccc(C(=O)O)c1`, the INHIBITION turned out to be 0.29%.

Turning to `CS(=O)(=O)CC1(CNc2c(C#N)cnc3ccc(Cl)cc23)CC1`, the INHIBITION is -14.1%.

`CC(O)CN(Cc1cccc(C(=O)N(C)C)c1)c1ccccc1` (configuration not stated): the INHIBITION is 60.5%.

For the molecule `CCC(=O)N1C[C@@H]2CCN(c3cnccn3)C[C@@H]2C1`, the INHIBITION is given as -18.4%.

In the case of `Cc1ncc(CNC(=O)NC2CCN(C3CCCC3)CC2)s1`, the INHIBITION is on record as -53.6%.

Regarding `O=C(NCCCc1ccco1)c1cnc(N2CCOCC2)nc1`, the INHIBITION stood at -18.8%.

Consider `Cc1nc(C)n(C2CCCN(C(=O)Cc3csc(C(C)C)n3)C2)n1` (configuration not stated), for which the INHIBITION stood at 26.4%.

For the molecule `C[C@@H]1CCC[C@H](C)N1CC(=O)N1CCc2[nH]c(-c3ccccc3)nc2C1`, the INHIBITION is 64.8%.

Take `CN(Cc1noc(C2CC2)n1)C1CCN(Cc2ncc[nH]2)C1` (configuration not stated): the INHIBITION turned out to be 3.1%.

Take `CNC(=O)C1CN(C(=O)c2ccccc2)Cc2cn(C)nc21` (configuration not stated): the INHIBITION was 18.9%.

Turning to `CCN(Cc1ccccn1)C1CCN(c2ccccc2)C1=O` (configuration not stated), the INHIBITION turned out to be -31.1%.

On to `Cn1ccc(C(=O)NC2CCC23CCN(Cc2cnn(C)c2)CC3)c1` (configuration not stated), for which the INHIBITION is on record as -28.7%.

The values are drawn from ChEMBL document CHEMBL4513216, “Probing the Open Global Health Chemical Diversity Library for Multistage-Active Starting Points for Next-Generation Antimalarials” (ACS Infect Dis, 2020).
